Assay outcomes (PubChem BioAssay)
ELG1 DNA repair = ELG1-dependent DNA repair inhibition; HEK293T ELG1-luciferase reporter, luminescence, 16 h; DNA damage induced by 5-fluorouridine; Potency, µM (doses to about 46.1 µM), for inactives: top-dose activity change, negative = inhibition, usual class: inhibitors; hit rate 2.3% among 330,000; AID 504467; further: on the % scale 0 is the no-effect control and ±100 the full control effect; nearly all actives have a fitted effect of over 55% in size
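Luminescence from the luciferase reporter, measured 30 min after ONE-Glo reagent at room temperature, was the read-out. Beforehand, 2,000 cells per well were exposed for 16 hr at 37 °C to 5-fluorouridine together with compound or vehicle.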
ELG1 genotox = genotoxicity induction in ELG1-luciferase HEK293T cells; Potency, µM (doses to about 46 µM), for inactives: at the top dose activity change, positive = activation, hits mostly activators; HEK293T ELG1-luciferase reporter, luminescence, 16 h; hit rate 1.3% among 330,000; further: % of control where 0% means no effect; nearly all actives have a fitted effect of over 60% in size
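ELG1-luciferase HEK293T cells, 2,000/well; compound pinned in; 16 hr, 37 °C, 5% CO2; ONE-Glo, 30 min RT; luminescence on CCD imager.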
NPC1 promoter act = NPC1 promoter activation | Huh7 NPC1 promoter luciferase reporter, 24 h | Potency, µM (series often up to 9.22 µM), without a hit: at the highest dose activation, actives largely listed as activators | hit rate 2.4% among 320,000 | AID 485313; further: % of control where 0% means no effect; nearly all actives have a fitted effect of over 60% in size
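Luminescence read-out of NPC1 promoter-driven luciferase in stably transfected Huh7 cells; compounds delivered in DMSO and left 24 h at 37C, 5% CO2, qHTS titration format.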
SMN2 splice enh = increases expression of the SMN2 splice variant; HEK293 SMN2-luciferase splicing reporter, luminescence, 30-36 h; Potency, µM (doses to about 46.1 µM), for inactives: at the highest dose activity change, positive = activation, actives largely listed as activators; hit rate 2.8% among 210,000; AID 1458; further: % of control where 0% means no effect; nearly all actives have a fitted effect of over 55% in size
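HEK293 cells carry an SMN2 minigene-luciferase reporter in which exon 7 inclusion puts luciferase in frame. Cells were seeded at 2000 cells/well, attached for 10-12 hours, then exposed to compounds for 30-36 hours at 37C before ONE-Glo luminescence.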
Rab9 promoter act = activators of Rab9 promoter; Huh7 Rab9 promoter-luciferase reporter, luminescence, 24 h; Potency, µM (top dose mostly 9.22 µM), without a hit: at the top dose activation, negative = inhibition, most hits filed as activators; hit rate 2.8% among 320,000; further: % of control where 0% means no effect; nearly all actives have a fitted effect of over 60% in size
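Cell-based reporter: Huh7 stable for Rab9 promoter-driven luciferase, plated in reduced-serum medium with 10% FBS at 1500 cells/well, compound-treated 24 h at 37 °C, luminescence read after 10 min reagent.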
FLuc modulator = inhibits or activates purified firefly luciferase, miR-21 counter-screen; purified FLuc, Km substrates, luminescence inhibition; Potency, µM (highest dose often 57.5 µM), for the others: top-dose activity change, negative = inhibition, actives largely listed as inhibitors; hit rate 6.9% among 360,000;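 further: plate controls were vehicle for no effect and reference inhibitor for full effect; nearly all actives have a fitted effect of over 55% in size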
Target sequence (P08659 whole entry, looked up): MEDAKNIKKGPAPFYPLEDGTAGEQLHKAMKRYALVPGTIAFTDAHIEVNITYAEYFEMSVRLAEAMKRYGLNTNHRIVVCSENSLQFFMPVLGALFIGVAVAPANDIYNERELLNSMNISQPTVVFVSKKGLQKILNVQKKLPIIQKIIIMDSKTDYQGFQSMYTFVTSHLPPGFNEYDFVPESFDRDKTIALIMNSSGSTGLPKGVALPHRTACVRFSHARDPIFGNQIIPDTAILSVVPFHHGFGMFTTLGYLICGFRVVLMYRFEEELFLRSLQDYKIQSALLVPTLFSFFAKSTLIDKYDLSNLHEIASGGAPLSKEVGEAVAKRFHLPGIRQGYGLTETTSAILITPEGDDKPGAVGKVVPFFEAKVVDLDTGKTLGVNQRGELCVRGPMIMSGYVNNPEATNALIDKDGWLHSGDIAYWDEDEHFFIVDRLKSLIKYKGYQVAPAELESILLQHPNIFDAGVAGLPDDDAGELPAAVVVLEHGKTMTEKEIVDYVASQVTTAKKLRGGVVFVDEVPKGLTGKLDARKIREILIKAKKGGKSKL
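Purified P. pyralis luciferase (10nM final) with 10uM D-luciferin and 10uM ATP (Km levels) in 50mM Tris acetate pH 7.5, 10mM Mg acetate, 0.01% Tween-20, 0.05% BSA; qHTS 6-point titration, ~60 µM downward; luminescence read.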
Starred values were filed as active, the others as inactive; ? = inconclusive; nt = no result shown; [ ] = remark or other dose. Sampled rows, rich in hits. Any-hit rate of the full collection: about 9.4%. The call rests on the fitted dose curve; in most records, active means well fitted curve in the direction sought with a large enough effect; inconclusive means small, poorly fitted or top-dose-only effect, or another doubt; inactive means no such curve, though single readings can be large; an effect the other way counts as inactive or inconclusive. Potency means the concentration at half of the fitted maximal effect.

SMILES	ELG1 DNA repair	ELG1 genotox	NPC1 promoter act	SMN2 splice enh	Rab9 promoter act	FLuc modulator
COc1ccccc1NC(=O)c1ccccc1-c1nc(-c2ccccc2OC)no1	?	-7.5%	5.2%	18.4%	7.8%	10.7µM*
COc1ccc(C2=NC3(CCCCCC3)N(CC(=O)Nc3ccc(C)c(C)c3)C2=O)cc1	nt	nt	nt	-7.6%	nt	1.3%
COc1cc(C2C(=O)N(C3CCCCCC3)CC(=O)N2CCC2=CCCCC2)ccc1OC(C)C (stereo not drawn)	nt	nt	nt	nt	nt	-3.4%
COc1ccc(-c2noc(C3CCCN(C(=O)c4ccc(C)cc4)C3)n2)cc1 (stereo not drawn)	-16.3%	-4.9%	-0.5%	nt	-0.7%	?
CCc1cccc2c(C(=O)COC(=O)c3nn(C)c(=O)c4ccccc34)c[nH]c12	?	-19.2%	-1.9%	-2.5%	-1.0%	13.5µM*
NS(=O)(=O)c1cccc(NC(=O)c2cccc(-c3ccc(O)cc3)c2)c1	?	1.3%	1.2%	nt	-1.4%	16.9µM*
CCCS(=O)(=O)Nc1cc(-c2cn3ccc(C)cc3n2)ccc1C	nt	nt	nt	14.6%	nt	9.53µM*
CCc1ccccc1NC(=O)c1ccc(=O)n(Cc2ccc(F)cc2)c1	nt	nt	nt	nt	nt	-0.9%
O=C(c1cc(COc2ccc(F)cc2F)on1)N1CC2C[C@@H]3CC1C[C@H](C2)C3	?	11.8%	?	nt	?	16.9µM*
CC(C)Cc1cc(C(=O)Nc2ccc(Br)cc2)no1	?	?	?	nt	?	2.69µM*
O=C(Nc1cccc(Br)c1)c1cc2ccccc2o1	?	?	3.16µM*	nt	2.82µM*	2.39µM*
Fc1ccc(N2CCN(c3ncnc4[nH]ncc34)CC2)cc1	nt	nt	nt	nt	nt	-0.2%
O=C(Nc1ccc(N2CCCCC2)c(Cl)c1)c1ncn[nH]1	?	?	?	nt	23.5%	6.01µM*
CCOC(=O)c1ccc(NC(=O)CN2C(=O)CSC(C)C2=O)cc1 (stereo not drawn)	25.7%	1.3%	-4.1%	-18.2%	-3.9%	16.9µM*
CCOC(=O)c1c(CN2CCOCC2)n(-c2ccccc2)c2cc(Br)c(O)cc12	23.1µM*	-8.5%	-4.1%	-6.7%	0.9%	0.7%
CC(C)COc1ccc(C(=O)N2CCCCC2CCN2CCCCC2)cc1 (stereo not drawn)	nt	nt	nt	-11.2%	nt	-0.6%
O=C(Nc1ccc2c(c1)OCO2)C(=O)c1c[nH]c2ccccc12	?	1.83µM*	0.398µM*	nt	0.708µM*	0.675µM*
O=C(Nc1ccc(N2CCCC2)c(Cl)c1)c1cccc(-c2cc3ccccc3oc2=O)c1	-4.8%	-1.2%	-2.1%	-7.2%	2.0%	?
CC(C)c1ccc(NC(=O)c2cc(Br)ccc2Br)cc1	0.0%	3.1%	14.4%	3.8%	14.0%	?
COC(=O)c1ccc(C(=O)Nc2ccc3nc(-c4cccnc4)[nH]c3c2)cc1	1.6%	-9.4%	-4.7%	-1.5%	-15.6%	-14.5%
O=C(CSc1nnc(NC(=O)c2cccc(Cl)c2)s1)NCC1CCCO1 (stereo not drawn)	?	?	19.9%	nt	23.4%	6.75µM*
COCCCNC(=O)CC(=O)N/N=C\c1ccc(SC)cc1	10.8%	0.8%	-6.6%	nt	-3.1%	-2.0%
O=C(N/N=C/c1cccnc1)c1ccccc1OCc1ccc(Br)cc1	11.6µM*	-13.7%	9.4%	-51.0%	12.3%	?
CCN(C(=O)Cn1c(=O)n(CCCS(=O)(=O)C2CCCCC2)c(=O)c2ccccc21)c1cccc(C)c1	nt	nt	nt	-18.3%	nt	-1.2%
O=C(NCCNCCO)c1c(O)c2cccc3c2n(c1=O)CCC3	6.51µM*	-9.6%	-2.5%	?	1.2%	-2.7%
SMILES	ELG1 DNA repair	ELG1 genotox	NPC1 promoter act	SMN2 splice enh	Rab9 promoter act	FLuc modulator
NC(N)=NC[C@H](N)C(=O)O	nt	nt	nt	3.1%[9.22 µM]	nt	nt
O=C(Nc1ccccc1C(=O)Nc1nnc(C(F)(F)F)s1)c1ccccc1Cl	5.17µM*	-18.3%	-25.9%	nt	-26.4%	?
COCCN1CCN(c2c3c(nc4cc(-c5cccc(F)c5)nn24)CCC3)CC1	?	-7.5%	-0.8%	-3.4%	0.0%	2.9%
CC(=O)c1cc2c(C)c(C(=O)c3ccccc3)oc2cc1O	?	?	3.98µM*	-6.5%[1.84 µM]	1.58µM*	0.536µM*
NC(=O)C1(N2CCCCC2)CCN(C(=O)Nc2ccc(F)cc2)CC1	nt	nt	nt	-2.7%	nt	-1.3%
O=[N+]([O-])c1ccc(NCc2ccccc2)nc1	?	?	28.4%	?	24.2%	21.3µM*
O=C(CSc1nnc2ccccn12)c1ccc(OC(F)F)cc1OC(F)F	?	16.3%	0.5%	-13.5%	16.5%	2.9%
Cc1ccc(-c2cn3cccc(C)c3n2)cc1	?	?	3.98µM*	nt	1.41µM*	1.07µM*
Cc1ccc2oc(C(=O)NC3CCS(=O)(=O)C3)c(C)c2c1 (stereo not drawn)	?	17.3%	16.9%	nt	14.2%	-16.3%
OCCNc1ncnc2c1ncn2[C@@H]1O[C@@H](CO)[C@H](O)[C@@H]1O	nt	nt	nt	6.5%[9.22 µM]	nt	nt
Cc1cccc(C(=O)Nc2ccc(C(=O)OCc3cc(=O)n4nc(CC(C)C)sc4n3)cc2)c1	nt	nt	nt	nt	nt	-0.4%
CN1CCN(C(=S)c2ccc(-c3cccc([N+](=O)[O-])c3)o2)CC1	?	10.3µM*	2.24µM*	nt	2.24µM*	6.75µM*
CCC(=O)NCc1cc(-c2nn(C)c(=O)c3ccccc23)ccc1C	-5.0%	14.7%	-3.4%	-25.2%	2.1%	-1.5%
CC(Oc1ccc(F)cc1)C(=O)Nc1ccc2ccccc2c1 (stereo not drawn)	?	7.5%	8.5%	?	3.5%	?
Cc1cc(C)cc(-n2ccn3c(CC(C)(C)CC(=O)O)nnc3c2=O)c1	nt	nt	nt	-3.6%	nt	-5.2%
CCN(CC)S(=O)(=O)c1ccc(NC(=O)c2cccs2)cc1	-9.4%	-1.2%	-6.2%	nt	-2.7%	1.7%
Cc1ccccc1OCC(=O)N(Cc1ccc(C(C)C)cc1)C1CCS(=O)(=O)C1 (stereo not drawn)	nt	nt	nt	-15.1%	nt	-6.3%
N#C/C(=C\c1ccc(OCc2cccc(C(=O)O)c2)cc1)C(=O)NCc1ccco1	?	?	0.355µM*	nt	0.1µM*	30.1µM*
Cc1oc(-c2ccc(C(=O)NCc3ccccc3F)cc2)nc1COc1ccccc1	nt	nt	nt	nt	nt	-1.5%
O=S(=O)(N/N=C/c1ccccc1F)c1ccccc1	8.5%	0.0%	0.5%	12.0%	2.8%	-14.2%
Cc1ccc(NC(=O)Cn2c(C)cc(C)c(C#N)c2=O)cc1	nt	nt	nt	nt	nt	3.5%
CCOc1ccccc1NC(=O)Nc1cccc(C(C)=O)c1	-8.4%	13.7%	-1.9%	-1.0%	6.9%	23.9µM*
O=[N+]([O-])c1cccc(/C=N/N2CCN(c3ccccn3)CC2)c1	?	17.0%	?	nt	3.16µM*	?
